Reference: the supplement of paper PMC10849652
The full data set covers some 8,800 targets. This sample favours those with a hit. About 0.5% of all pairs of compound and target were hits. Unmarked numbers belong to inactive results.

What follows are targets tested with O=C(CCCCCCC(=O)Nc1ccccc1)NO [vorinostat] (assay: log2 fold change, soluble protein after heating vs DMSO (PISA); higher = thermal stabilisation; K562 lysate, 10 uM; active = over 0.2 and 3.5 SD of the protein, either way, in both replicates (recomputed)).
Procedure, shortened: (§1)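 Values give the log-two fold change in thermal stability against solvent controls, from duplicates. Crude K562 extract at 1 mg/mL protein, made by dounce homogenisation in PBS pH 7.4 with 1 mM MgCl2, was treated with 10 μM compound for 30 min. After 3 min heating across 48°C-58°C, aliquots were pooled, adjusted to 0.5% NP-40 at 4°C and centrifuged at 21,000xg for 90 min. The supernatant was measured by TMTpro 16plex LC-MS/MS with channel sums equalised.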

UniProt O95819, sequence (O95819 whole entry, looked up): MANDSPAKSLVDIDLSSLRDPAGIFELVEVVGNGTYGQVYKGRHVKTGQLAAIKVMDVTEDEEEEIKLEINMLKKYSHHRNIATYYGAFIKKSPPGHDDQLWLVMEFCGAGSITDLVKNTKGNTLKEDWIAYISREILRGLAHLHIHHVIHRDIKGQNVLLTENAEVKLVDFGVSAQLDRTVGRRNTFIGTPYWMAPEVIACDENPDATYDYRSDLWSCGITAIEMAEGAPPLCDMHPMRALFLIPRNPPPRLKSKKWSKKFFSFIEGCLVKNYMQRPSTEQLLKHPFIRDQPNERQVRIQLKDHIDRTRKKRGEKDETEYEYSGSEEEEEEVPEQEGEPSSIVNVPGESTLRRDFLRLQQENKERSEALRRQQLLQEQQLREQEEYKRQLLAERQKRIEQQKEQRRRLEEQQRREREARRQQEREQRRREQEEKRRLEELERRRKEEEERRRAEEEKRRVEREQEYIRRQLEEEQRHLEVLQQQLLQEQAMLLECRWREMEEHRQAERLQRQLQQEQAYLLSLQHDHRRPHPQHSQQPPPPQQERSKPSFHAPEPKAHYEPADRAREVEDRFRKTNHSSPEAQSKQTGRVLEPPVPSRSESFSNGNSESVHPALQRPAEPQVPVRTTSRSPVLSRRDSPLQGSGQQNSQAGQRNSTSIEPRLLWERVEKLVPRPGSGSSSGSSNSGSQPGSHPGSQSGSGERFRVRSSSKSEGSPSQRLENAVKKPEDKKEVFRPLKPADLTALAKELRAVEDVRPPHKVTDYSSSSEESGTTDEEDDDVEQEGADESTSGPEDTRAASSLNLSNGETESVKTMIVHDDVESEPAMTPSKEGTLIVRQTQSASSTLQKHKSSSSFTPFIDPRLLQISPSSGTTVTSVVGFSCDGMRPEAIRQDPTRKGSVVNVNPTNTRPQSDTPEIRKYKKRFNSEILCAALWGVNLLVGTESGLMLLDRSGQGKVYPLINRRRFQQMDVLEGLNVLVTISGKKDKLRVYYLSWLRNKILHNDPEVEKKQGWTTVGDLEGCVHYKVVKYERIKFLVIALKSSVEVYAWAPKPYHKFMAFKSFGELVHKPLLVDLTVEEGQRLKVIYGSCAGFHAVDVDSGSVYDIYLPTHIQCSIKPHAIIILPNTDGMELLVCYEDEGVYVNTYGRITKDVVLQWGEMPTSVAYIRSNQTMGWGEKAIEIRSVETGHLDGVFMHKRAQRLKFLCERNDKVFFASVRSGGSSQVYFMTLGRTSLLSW
UniProt Q13164, sequence (Q13164 whole entry, looked up): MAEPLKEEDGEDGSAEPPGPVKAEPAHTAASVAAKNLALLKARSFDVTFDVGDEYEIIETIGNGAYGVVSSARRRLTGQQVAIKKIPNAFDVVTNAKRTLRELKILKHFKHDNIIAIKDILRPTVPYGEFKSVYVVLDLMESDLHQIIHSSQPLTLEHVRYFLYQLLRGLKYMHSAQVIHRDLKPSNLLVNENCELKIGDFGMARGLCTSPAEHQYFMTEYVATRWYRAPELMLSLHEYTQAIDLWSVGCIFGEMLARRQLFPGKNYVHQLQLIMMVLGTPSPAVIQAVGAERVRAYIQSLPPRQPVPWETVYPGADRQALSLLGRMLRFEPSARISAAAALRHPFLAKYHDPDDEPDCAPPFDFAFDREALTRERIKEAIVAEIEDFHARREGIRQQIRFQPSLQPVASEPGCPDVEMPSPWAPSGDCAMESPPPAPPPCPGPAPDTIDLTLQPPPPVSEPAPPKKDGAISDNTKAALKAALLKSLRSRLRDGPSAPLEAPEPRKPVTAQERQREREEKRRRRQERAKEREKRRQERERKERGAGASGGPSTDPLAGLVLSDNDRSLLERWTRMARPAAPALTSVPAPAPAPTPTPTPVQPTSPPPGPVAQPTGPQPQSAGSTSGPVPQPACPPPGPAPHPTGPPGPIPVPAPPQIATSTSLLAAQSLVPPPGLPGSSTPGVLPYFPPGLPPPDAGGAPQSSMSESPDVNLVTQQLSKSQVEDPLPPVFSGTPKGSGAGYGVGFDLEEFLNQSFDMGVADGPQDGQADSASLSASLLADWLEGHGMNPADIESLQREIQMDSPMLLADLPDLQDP
UniProt Q71SY5, sequence (Q71SY5 whole entry, looked up): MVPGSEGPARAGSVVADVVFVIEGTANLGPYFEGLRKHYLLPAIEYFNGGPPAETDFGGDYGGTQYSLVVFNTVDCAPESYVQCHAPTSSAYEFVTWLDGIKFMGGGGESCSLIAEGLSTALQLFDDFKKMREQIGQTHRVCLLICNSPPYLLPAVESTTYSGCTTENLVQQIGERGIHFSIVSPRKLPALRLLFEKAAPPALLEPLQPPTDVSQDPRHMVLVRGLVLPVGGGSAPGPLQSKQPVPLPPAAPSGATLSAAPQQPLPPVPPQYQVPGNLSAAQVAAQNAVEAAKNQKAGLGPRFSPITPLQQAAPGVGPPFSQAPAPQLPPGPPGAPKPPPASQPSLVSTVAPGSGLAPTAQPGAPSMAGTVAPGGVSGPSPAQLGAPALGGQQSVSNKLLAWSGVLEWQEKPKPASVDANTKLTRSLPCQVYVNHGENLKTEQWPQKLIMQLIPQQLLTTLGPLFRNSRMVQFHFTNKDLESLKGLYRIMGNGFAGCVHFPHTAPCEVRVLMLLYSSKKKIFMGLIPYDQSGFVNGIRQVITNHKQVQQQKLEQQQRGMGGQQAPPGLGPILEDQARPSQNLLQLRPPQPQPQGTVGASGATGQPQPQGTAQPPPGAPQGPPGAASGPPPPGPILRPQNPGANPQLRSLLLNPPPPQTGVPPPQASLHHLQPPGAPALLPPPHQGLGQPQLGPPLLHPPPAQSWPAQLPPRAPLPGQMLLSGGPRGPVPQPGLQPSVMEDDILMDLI
UniProt Q8TC05, sequence (Q8TC05 whole entry, looked up): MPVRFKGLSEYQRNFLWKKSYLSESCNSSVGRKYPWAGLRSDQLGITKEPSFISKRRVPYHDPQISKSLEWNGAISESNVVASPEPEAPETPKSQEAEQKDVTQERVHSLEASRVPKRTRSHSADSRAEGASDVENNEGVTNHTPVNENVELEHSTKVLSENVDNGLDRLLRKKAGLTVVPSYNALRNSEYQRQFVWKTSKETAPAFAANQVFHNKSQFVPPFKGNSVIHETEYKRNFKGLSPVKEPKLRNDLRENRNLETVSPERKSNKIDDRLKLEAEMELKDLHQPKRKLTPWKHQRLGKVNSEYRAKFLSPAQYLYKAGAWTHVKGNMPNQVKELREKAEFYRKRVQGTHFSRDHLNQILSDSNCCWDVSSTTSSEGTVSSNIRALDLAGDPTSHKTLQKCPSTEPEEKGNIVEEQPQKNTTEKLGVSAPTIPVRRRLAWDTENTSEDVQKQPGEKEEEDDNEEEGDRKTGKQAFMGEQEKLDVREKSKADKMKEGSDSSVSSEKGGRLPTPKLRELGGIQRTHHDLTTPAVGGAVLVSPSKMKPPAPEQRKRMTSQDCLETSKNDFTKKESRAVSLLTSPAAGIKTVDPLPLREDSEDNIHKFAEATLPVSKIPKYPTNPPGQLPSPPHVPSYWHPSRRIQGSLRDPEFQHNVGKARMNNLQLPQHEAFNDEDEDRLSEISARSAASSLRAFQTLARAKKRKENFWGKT
UniProt O95297, sequence (O95297 whole entry, looked up): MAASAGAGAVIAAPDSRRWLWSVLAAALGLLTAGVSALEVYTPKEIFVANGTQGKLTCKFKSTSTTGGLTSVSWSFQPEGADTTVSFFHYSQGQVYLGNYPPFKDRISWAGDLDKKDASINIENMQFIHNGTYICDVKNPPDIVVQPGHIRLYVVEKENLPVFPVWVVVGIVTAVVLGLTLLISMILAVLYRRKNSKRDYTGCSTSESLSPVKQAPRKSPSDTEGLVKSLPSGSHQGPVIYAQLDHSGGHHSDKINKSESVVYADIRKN
UniProt Q8WXB1, sequence (Q8WXB1 whole entry, looked up): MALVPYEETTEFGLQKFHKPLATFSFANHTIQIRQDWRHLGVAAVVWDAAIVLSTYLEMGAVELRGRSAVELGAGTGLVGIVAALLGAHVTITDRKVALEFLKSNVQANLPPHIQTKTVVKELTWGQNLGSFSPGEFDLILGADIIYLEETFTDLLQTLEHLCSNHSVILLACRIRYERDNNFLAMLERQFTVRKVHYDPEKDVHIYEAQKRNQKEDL
UniProt Q07866, sequence (Q07866 whole entry, looked up): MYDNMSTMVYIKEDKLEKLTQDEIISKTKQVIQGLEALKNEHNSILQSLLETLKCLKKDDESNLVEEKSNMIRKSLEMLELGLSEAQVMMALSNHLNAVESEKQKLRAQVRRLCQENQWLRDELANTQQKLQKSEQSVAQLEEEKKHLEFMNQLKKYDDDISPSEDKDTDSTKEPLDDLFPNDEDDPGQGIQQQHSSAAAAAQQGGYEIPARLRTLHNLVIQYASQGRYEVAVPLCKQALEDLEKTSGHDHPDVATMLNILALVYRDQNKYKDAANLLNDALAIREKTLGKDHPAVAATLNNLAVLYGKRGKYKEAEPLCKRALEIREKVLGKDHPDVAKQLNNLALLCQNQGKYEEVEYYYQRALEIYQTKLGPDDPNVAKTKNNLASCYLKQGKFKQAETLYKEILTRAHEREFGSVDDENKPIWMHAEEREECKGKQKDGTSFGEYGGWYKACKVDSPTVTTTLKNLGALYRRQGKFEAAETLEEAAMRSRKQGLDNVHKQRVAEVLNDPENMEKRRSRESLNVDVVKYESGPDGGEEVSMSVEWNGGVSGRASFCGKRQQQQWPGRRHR
UniProt Q9UBB5, sequence (Q9UBB5 whole entry, looked up): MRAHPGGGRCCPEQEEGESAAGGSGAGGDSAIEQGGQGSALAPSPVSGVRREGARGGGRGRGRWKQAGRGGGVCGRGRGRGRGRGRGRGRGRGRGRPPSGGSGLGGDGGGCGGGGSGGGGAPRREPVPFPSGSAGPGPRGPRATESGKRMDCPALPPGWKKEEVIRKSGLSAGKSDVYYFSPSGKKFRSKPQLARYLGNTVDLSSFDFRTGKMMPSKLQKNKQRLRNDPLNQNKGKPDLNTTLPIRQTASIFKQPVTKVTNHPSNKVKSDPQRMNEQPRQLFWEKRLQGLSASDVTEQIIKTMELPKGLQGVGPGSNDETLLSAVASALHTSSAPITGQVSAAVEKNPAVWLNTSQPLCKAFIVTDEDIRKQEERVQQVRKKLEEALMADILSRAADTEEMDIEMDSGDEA

Point of comparison: MAP4K4 isoform 6 (UniProt O95819), log2 fold change -0.134. Against it:
- KLC1 isoform 10 (UniProt Q07866) — within 0.2 log units, -0.144
- MEGF8 (UniProt Q7Z7M0) — within 0.2 log units, 0.05
- MRC2 (UniProt Q9UBG0) — higher, 0.346
- MAPKAP1 (UniProt Q9BPZ7) — within 0.2 log units, -0.111
- KMT2B (UniProt Q9UMN6) — higher, 0.531
- METTL21A (UniProt Q8WXB1) — higher, 0.07
- KIF21A (UniProt H0YI78) — within 0.2 log units, -0.113
- MAP4K4 isoform 3 (UniProt O95819) — within 0.2 log units, -0.145
- MED8 isoform 2 (UniProt Q96G25) — within 0.2 log units, 0.037
- LAMP1 (UniProt P11279) — higher, 0.095
- MAN2B2 (UniProt Q9Y2E5) — higher, 0.117
- LPCAT1 (UniProt Q8NF37) — within 0.2 log units, 0.027
- MPZL1 (UniProt O95297) — within 0.2 log units, 0.022
- MAPK7 (UniProt Q13164) — within 0.2 log units, -0.102
- MED28 (UniProt Q9H204) — within 0.2 log units, -0.219
- MCUB (UniProt Q9NWR8) — higher, 0.129
- MDM1 (UniProt Q8TC05) — higher, 0.085
- LIMK2 isoform 3 (UniProt P53671) — within 0.2 log units, -0.21
- MME (UniProt P08473) — higher, 0.096
- MRPL27 (UniProt Q9P0M9) — higher, 0.087
- MIF (UniProt P14174) — within 0.2 log units, -0.055
- MRPL30 isoform 2 (UniProt Q8TCC3) — within 0.2 log units, 0.041
- LYN isoform 2 (UniProt P07948) — within 0.2 log units, -0.118
- KRAS isoform 2 (UniProt P01116) — higher, 0.068
- LSS (UniProt P48449) — within 0.2 log units, 0.049

In the case of MED25 isoform 3 (UniProt Q71SY5), the log2 fold change is reported as -0.294 (active).
With MBD2 (UniProt Q9UBB5) the log2 fold change was -0.244 (active).
LEPROT (UniProt O15243) was tested, and the log2 fold change was -0.641 (active).
In the case of MRPL22 (UniProt Q9NWU5), the log2 fold change is reported as -0.687 (active).

The targets below were run with O=C(O)c1ccc2c(c1)nc(Nc1cccc(Cl)c1)c1ccncc12 [silmitasertib] in the same assay as above.
Procedure, shortened: as §1

Point of comparison: MRPL30 isoform 2 (UniProt Q8TCC3), log2 fold change -0.023. Against it:
- KLC1 isoform 10 (UniProt Q07866) — within 0.2 log units, -0.165
- MEGF8 (UniProt Q7Z7M0) — within 0.2 log units, -0.062
- MED25 isoform 3 (UniProt Q71SY5) — within 0.2 log units, 0.021
- MRC2 (UniProt Q9UBG0) — within 0.2 log units, -0.051
- MAPKAP1 (UniProt Q9BPZ7) — higher, 0.187
- METTL21A (UniProt Q8WXB1) — within 0.2 log units, -0.016
- KIF21A (UniProt H0YI78) — within 0.2 log units, -0.016
- MAP4K4 isoform 3 (UniProt O95819) — within 0.2 log units, 0.045
- MBD2 (UniProt Q9UBB5) — within 0.2 log units, 0.017
- MED8 isoform 2 (UniProt Q96G25) — within 0.2 log units, -0.012
- LEPROT (UniProt O15243) — within 0.2 log units, 0.167
- LAMP1 (UniProt P11279) — within 0.2 log units, -0.009
- MAN2B2 (UniProt Q9Y2E5) — within 0.2 log units, -0.014
- LPCAT1 (UniProt Q8NF37) — within 0.2 log units, -0.076
- MPZL1 (UniProt O95297) — within 0.2 log units, -0.004
- MAPK7 (UniProt Q13164) — within 0.2 log units, 0
- MED28 (UniProt Q9H204) — within 0.2 log units, 0.003
- MRPL22 (UniProt Q9NWU5) — within 0.2 log units, 0.001
- MCUB (UniProt Q9NWR8) — within 0.2 log units, 0.057
- MDM1 (UniProt Q8TC05) — within 0.2 log units, 0.093
- LIMK2 isoform 3 (UniProt P53671) — within 0.2 log units, 0.114
- MME (UniProt P08473) — within 0.2 log units, -0.033
- MRPL27 (UniProt Q9P0M9) — within 0.2 log units, 0.106
- MIF (UniProt P14174) — within 0.2 log units, 0.065
- MAP4K4 isoform 6 (UniProt O95819) — within 0.2 log units, 0.02
- LYN isoform 2 (UniProt P07948) — within 0.2 log units, 0.049
- KRAS isoform 2 (UniProt P01116) — within 0.2 log units, -0.015
- LSS (UniProt P48449) — within 0.2 log units, -0.039

With KMT2B (UniProt Q9UMN6) the log2 fold change was -0.76 (active).
